Results taken from the supplement of paper PMC13380429.

Tested on: Vero E6 infected with SARS-CoV-2
Test: inhibition of SARS-CoV-2 cytopathic effect; higher = more antiviral protection, active = above 15
Settings: 48 h

Measured: inhibition of SARS-CoV-2 cytopathic effect

O=C(O)c1nn(Cc2ccc(Cl)cc2Cl)c2ccccc12 [lonidamine]
inactive: 1 nM -0.69% | 8.33 nM 0.67% | 100 nM 0.81% | 833.33 nM 1.31% | 10000 nM -0.94%

C[C@]12CC[C@H](O)C[C@H]1CC[C@@H]1[C@@H]2CC[C@]2(C)[C@@H](c3ccc(=O)oc3)C[C@H]3O[C@]132 [resibufogenin]
inactive: 1 nM -0.2% | 8.33 nM -2.33% | 100 nM -5.86% | 833.33 nM -20.4% | 10000 nM -20.4%

O=C1CCc2ccc(OCCCCN3CCN(c4cccc(Cl)c4Cl)CC3)cc2N1 [aripiprazole]
inactive: 1 nM 5.18% | 8.33 nM -2.79% | 100 nM 1.15% | 833.33 nM -1.05% | 10000 nM -5.25%

CN/C(=N\c1ccc(C2=NNC(=O)CC2C)cc1)NC#N (stereo not given) [siguazodan]
inactive: 1 nM 1.52% | 8.33 nM 1.14% | 100 nM -0.26% | 833.33 nM 1.67% | 10000 nM -1.34%

Cc1nc(-c2cccnc2)sc1C(=O)Nc1ccccc1-c1cn2c(CN3CCOCC3)csc2n1
inactive: 1 nM -1.3% | 8.33 nM 1.11% | 100 nM 1.74% | 833.33 nM 0.18% | 10000 nM -2.05%

Cc1cc(C)c(NC(=O)N(Cc2ccc3c(c2)Cc2ccccc2-3)C2CCCCCC2)c(C)c1
inactive: 1 nM 0.2% | 8.33 nM 0.24% | 100 nM 1.89% | 833.33 nM 3.17% | 10000 nM -1.02%

C=CCc1cc(OC)c(O)c(C(=O)NCCO)c1 [alibendol]
inactive: 1 nM -1.08% | 8.33 nM -1.21% | 100 nM -0.53% | 833.33 nM 1.71% | 10000 nM -2.2%

C=CC1=C(C(=O)O)N2C(=O)[C@@H](NC(=O)/C(=N\O)c3csc(N)n3)[C@H]2SC1 [cefdinir]
inactive: 1 nM 1.85% | 8.33 nM 2.62% | 100 nM 2.17% | 833.33 nM -0.24% | 10000 nM 0.66%

O=C(O)C(F)(F)C(F)(F)C(F)(F)C(F)(F)C(F)(F)C(F)(F)C(F)(F)F [ammonium-perfluorocaprylate]
inactive: 1 nM 2.29% | 8.33 nM -0.68% | 100 nM 0.56% | 833.33 nM -0.2% | 10000 nM -2.3%

CNCCc1ccc(O)c(O)c1 [deoxyepinephrine]
inactive: 1 nM -0.96% | 8.33 nM 2.29% | 100 nM 2.18% | 833.33 nM -0.04% | 10000 nM -0.83%

CCc1nc(C(N)=O)c(Nc2ccc(N3CCC(N4CCN(C)CC4)CC3)c(OC)c2)nc1NC1CCOCC1 [gilteritinib]
inactive: 1 nM 0.28% | 8.33 nM 0.02% | 100 nM -2.49% | 833.33 nM -0.11% | 10000 nM 10.3%

CCOc1nc2cccc(C(=O)OC(C)OC(=O)OC3CCCCC3)c2n1Cc1ccc(-c2ccccc2-c2nn[nH]n2)cc1 (stereo not given) [candesartan-cilexetil]
inactive: 1 nM -0.98% | 8.33 nM -0.29% | 100 nM -1.43% | 833.33 nM -3.03% | 10000 nM -2.32%

CC1Nc2ccc(Cl)cc2S(=O)(=O)N1 (stereo not given)
inactive: 1 nM 0.09% | 8.33 nM 1.51% | 100 nM -2.37% | 833.33 nM 1.75% | 10000 nM 2.76%

Oc1ccc(C(O)CNCCCCCCNCC(O)c2ccc(O)c(O)c2)cc1O (stereo not given) [hexoprenaline]
inactive: 1 nM -3.2% | 8.33 nM 0.65% | 100 nM 2.27% | 833.33 nM -1.49% | 10000 nM -2.87%

O=C(O)CNC(=O)c1nc(Cl)c2ccccc2c1O
inactive: 1 nM 0.76% | 8.33 nM 0.65% | 100 nM 4.78% | 833.33 nM 2.19% | 10000 nM -0.7%

CC(C)(O)C(=O)N1CCN(c2ccc(C(F)(F)F)c(C3=C(c4c[nH]c5ccccc45)C(=O)NC3=O)c2)CC1
inactive: 1 nM -0.88% | 8.33 nM -0.68% | 100 nM -5.41% | 833.33 nM -0.21% | 10000 nM 4.03%

CC(C)N(CCC(=O)c1ccc2ccccc2c1)Cc1ccccc1
inactive: 1 nM 0.32% | 8.33 nM -1.41% | 100 nM 1.13% | 833.33 nM 3.16% | 10000 nM 3.92%

COc1cc(NC(=O)c2cccc(-n3cc(NC(=O)Nc4cccc(C)c4)cn3)c2)cc(OC)c1OC
inactive: 1 nM -0.97% | 8.33 nM -0.75% | 100 nM 2.66% | 833.33 nM 0.39% | 10000 nM -0.61%

CCCC(C(=O)OCCN(CC)CC)(c1ccccc1)c1ccccc1 [proadifen]
inactive: 1 nM -8.13% | 8.33 nM -2.48% | 100 nM -0.9% | 833.33 nM -3.07% | 10000 nM -9.2%

CN(CCc1ccc(Cl)c(Cl)c1)CCN1CCCC1
inactive: 1 nM -1.5% | 8.33 nM -0.54% | 100 nM 2% | 833.33 nM 3.84% | 10000 nM -1.25%

N=C(N)c1ccc(OCCCCCOc2ccc(C(=N)N)cc2)cc1 [pentamidine]
inactive: 1 nM -3.18% | 8.33 nM -3.29% | 100 nM -4.34% | 833.33 nM -11.7% | 10000 nM 1.08%

c1ccc(-c2nn3c(c2-c2ccnc4cc(OCCN5CCOCC5)ccc24)CCC3)nc1
inactive: 1 nM -0.68% | 8.33 nM 0.41% | 100 nM 1.87% | 833.33 nM -0.96% | 10000 nM 0.94%

O=C1NC(c2cccc([N+](=O)[O-])c2)=CCN1c1ccccc1O [icilin]
inactive: 1 nM -1.18% | 8.33 nM 2.89% | 100 nM 1.15% | 833.33 nM 0.66% | 10000 nM 0.77%

C=CC(=O)Nc1cccc(Nc2nc(Nc3ccc(OCCOC)cc3)ncc2F)c1
inactive: 1 nM -0.6% | 8.33 nM 2.81% | 100 nM 0.54% | 833.33 nM -6.55% | 10000 nM -11.3%

COc1ccc(S(=O)(=O)N(C(C)=O)c2ccccc2/C=C/c2cc[n+]([O-])cc2)cc1
inactive: 1 nM 2.08% | 8.33 nM 0.26% | 100 nM -2.17% | 833.33 nM -2.71% | 10000 nM -2.49%

CCCCCCCCCCCCCCCCCCCCCC(=O)Nc1ccn([C@@H]2O[C@H](CO)[C@@H](O)[C@@H]2O)c(=O)n1 [enocitabine]
inactive: 1 nM -3% | 8.33 nM -4.05% | 100 nM -1.69% | 833.33 nM -5.11% | 10000 nM -4.84%

CCOC(=O)Nc1ccc2c(c1)N(C(=O)CCN(CC)CC)c1ccccc1S2 [ethacizin]
inactive: 1 nM -5.42% | 8.33 nM -5.11% | 100 nM -2.38% | 833.33 nM -1.38% | 10000 nM 2.9%

CON(C)C(=O)N1N=C(c2cc(F)ccc2F)S[C@@]1(CCCN)c1ccccc1 [filanesib]
inactive: 1 nM -0.78% | 8.33 nM -1.05% | 100 nM -1.91% | 833.33 nM -0.01% | 10000 nM -2.39%

CN(C)CCC(c1ccc(Br)cc1)c1ccccn1 (stereo not given) [brompheniramine]
inactive: 1 nM 4.45% | 8.33 nM 3.77% | 100 nM -3.1% | 833.33 nM -0.09% | 10000 nM -4.65%

O=C(O)c1cc2ccccc2s1
inactive: 1 nM -0.94% | 8.33 nM -1.01% | 100 nM -0.94% | 833.33 nM -0.45% | 10000 nM 0.62%

CC(=O)O[C@]1(C(C)=O)CC[C@H]2[C@@H]3C=C(C)C4=CC(=O)CC[C@@H]4[C@H]3CC[C@@]21C [nomegestrol-acetate]
inactive: 1 nM -1.8% | 8.33 nM -1.93% | 100 nM 0.03% | 833.33 nM 1.28% | 10000 nM -2.55%

Cc1ccc2c(-c3ccccc3)nc(=O)n(C(C)C)c2c1 [proquazone]
inactive: 1 nM 0.68% | 8.33 nM 0.21% | 100 nM -1.31% | 833.33 nM -2.03% | 10000 nM -0.55%

O=C1c2c(O)ccc(O)c2C(=O)c2c(NCCNCCO)ccc(NCCNCCO)c21 [mitoxantrone]
inactive: 1 nM 0.83% | 8.33 nM 0.03% | 100 nM -2.74% | 833.33 nM -4.43% | 10000 nM -11.1%

CO[C@@]12[C@H](COC(N)=O)C3=C(C(=O)C(C)=C(N)C3=O)N1C[C@@H]1N[C@@H]12 [mitomycin-C]
inactive: 1 nM -6.42% | 8.33 nM -2.65% | 100 nM -0.38% | 833.33 nM -1.53% | 10000 nM -5.17%

CNC(=O)[C@@H](c1ccccc1)N1CCc2cc(OC)c(OC)cc2[C@@H]1CCc1ccc(C(F)(F)F)cc1 [almorexant]
inactive: 1 nM 2.74% | 8.33 nM 2.39% | 100 nM 2.44% | 833.33 nM 1.95% | 10000 nM 1.06%

Cc1cn2c(N)c(Cl)cc(C(=O)NCC3CCN(CC(C)C)CC3)c2n1
inactive: 1 nM 2.35% | 8.33 nM 1.24% | 100 nM 2.96% | 833.33 nM 3.33% | 10000 nM 0.75%

COc1cc2c(NC3CCN(C(C)C)CC3)nc(N3CCC(F)(F)CC3)nc2cc1OCCCN1CCCC1
inactive: 1 nM -0.61% | 8.33 nM 0.14% | 100 nM 3.08% | 833.33 nM 0.9%
active: 10000 nM 68.5%

CC(C)(C)NCC(O)c1ccc(O)c(CO)c1 (stereo not given) [albuterol]
inactive: 1 nM -4.08% | 8.33 nM -2.63% | 100 nM -5.03% | 833.33 nM -4.97% | 10000 nM -3.93%

CCNC1=Nc2ccc(Cl)cc2C(C)(c2ccccc2)O1 (stereo not given) [etifoxine]
inactive: 1 nM 2.81% | 8.33 nM 2.31% | 100 nM 0.13% | 833.33 nM 2.41% | 10000 nM -2.7%

CC#CC(=O)N1CC[C@@H](n2c(=O)n(-c3ccc(Oc4ccccc4)cc3)c3c(N)ncnc32)C1
inactive: 1 nM -1.14% | 8.33 nM 2.19% | 100 nM 0.31% | 833.33 nM -8.09% | 10000 nM -0.82%
